14 compounds from PubChem BioAssay (NCATS) can be followed below.

What all share (assay): qHTS profiling for inhibitors of Plasmodium falciparum proliferation (AID 504749); also: nearly all actives have a fitted effect of over 60% in size
Holding throughout (conditions): P. falciparum in erythrocytes, SYBR Green DNA, 72 h; series mostly up to 28.7 µM

The test system of assay [1] is CP335. A digest of the protocol: (§1)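 Readout was DNA-dye fluorescence from lysed cultures, ex 485/em 535 nm. Parasitized red cells had grown 72 h with compound; data scaled between 0.29 uM artemisinin and DMSO wells and corrected using vehicle-only plates.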
The test system of assay [2] is DFO2036. A digest of the protocol:
as §1

The subject of assay [3] is DIV14. A digest of the protocol: as §1
Assay [4] has as its system DIV17. The essentials:
as §1

The subject of assay [5] is DIV30. The essentials:
as §1

Assay [6] deals with FAB9. A digest of the protocol: as §1
Assay [7] deals with GB4. A digest of the protocol:
as §1

Assay [8] deals with HB3. The essentials: as §1
The subject of assay [9] is ICS. A digest of the protocol: as §1
Assay [10] has as its system JCK. A digest of the protocol:
as §1

Assay [11] has as its system N140. A digest of the protocol:
as §1

Assay [12] relates to P93_24. The essentials: as §1
Assay [13] deals with PC15. The essentials:
as §1

Assay [14] has as its system PC26. The essentials: as §1
The subject of assay [15] is CP329. A digest of the protocol:
as §1

Assay [16] deals with Dd2. A digest of the protocol:
as §1

The subject of assay [17] is PC49. A digest of the protocol: as §1
The test system of assay [18] is P94_40. A digest of the protocol: as §1
For assay [19], the system named is PAD. The essentials:
as §1

The subject of assay [20] is ECU. The essentials: as §1

SMILES strings stand for the structures. Inconclusive results are not listed. Activity calls are given as the source filed them. Calls follow the shape of the dose curve; as a rule, active = well fitted inhibition curve with a large enough effect; inconclusive = small, poorly fitted or top-dose-only effect; inactive = flat fitted curve, though single readings scatter.
Potency is read from the fitted curve at half-maximal effect.

For `CCOC(=O)C1=C(C)NC(C)=C(C(=O)OCC)C1c1ccccc1C=CC(=O)OC(C)(C)C`, the Potency in assay [1] is 10.7 µM (active); in [2], 11.2 µM (active); in assay [3], 12 µM (active); in assay [4], 15.1 µM (active); in assay [5], 13.5 µM (active); in assay [6], 11.2 µM (active). For the same compound, the Potency was 10.7 µM (active) in assay [7]; 12.6 µM (active) in assay [8]; 4.47 µM (active) in [9]; 10 µM (active) in [11]; 7.08 µM (active) in [12]; 10 µM (active) in assay [13]. Also, in assay [14], the Potency was 10.7 µM (active). The Potency result in assay [10] was “inactive”.

For the compound `CCCCC(CC)COC(=O)CC(C(=O)OCC(CC)CCCC)S(=O)(=O)O` (stereo not drawn), the Potency result in assay [15], in assay [1], in [3], in assay [4], in assay [5] and in [7] was “inactive” each time. The Potency result in assay [14] is “inactive”.

Turning to `CCOc1ccc(N=Nc2ccc(N)cc2N)cc1`, the Potency result in assay [15], in assay [1], in assay [2], in assay [5], in assay [16] and in [6] was “inactive” each time. For the same compound, the Potency result in [8], in assay [10], in assay [11], in assay [13], in [14] and in assay [17] was “inactive” throughout.

On to `Oc1cc(O)c2c(c1)OC(c1ccc(O)c(O)c1)C(O)C2` (stereo not drawn), for which the Potency entry in assay [15], in [2], in assay [3], in assay [4], in [5] and in [16] was “inactive” throughout. For the same compound, the Potency entry in assay [6], in assay [8], in assay [9], in assay [10], in [11] and in assay [12] was “inactive” in each case. In addition, the Potency entry in [18], in assay [19], in assay [13], in [14] and in assay [17] was “inactive” in each case.

Consider `CC(Cc1ccc(O)c(O)c1)C(C)Cc1ccc(O)c(O)c1` (stereo not drawn), for which the Potency result in assay [15], in [1], in assay [2], in assay [5], in [20] and in assay [6] was “inactive” throughout. In addition, the Potency entry in assay [8], in assay [10], in assay [11] and in [17] was “inactive” throughout. Also, the Potency in assay [9] was 10 µM (active).

In the case of `COC(=O)[C@H]1[C@H]2CC3c4[nH]c5ccccc5c4CCN3C[C@@H]2CC[C@@H]1O` (stereo partly drawn), the Potency result in assay [2], in assay [16], in assay [20], in assay [6], in assay [8] and in [9] was “inactive” in each case. In addition, the Potency entry in [10], in assay [11], in assay [12], in assay [19], in assay [13] and in [17] was “inactive” in each case.

For `CN(C)CCCN1c2ccccc2C(C)(C)c2ccccc21`, the Potency result in [15], in assay [2], in [20], in assay [6], in assay [8] and in assay [10] was “inactive” in each case. Also, the Potency result in assay [19] and in [17] was “inactive” each time. In addition, the Potency is 8.49 µM (active) in assay [3] and 4.78 µM (active) in assay [4].

As for `Nc1c(Br)cc(Br)cc1CNC1CCC(O)CC1` (stereo not drawn), the Potency entry in [15], in [2], in assay [3], in assay [4], in [5] and in [16] was “inactive” throughout. For the same compound, the Potency result in assay [20], in [6], in assay [8], in [10], in assay [11] and in [12] was “inactive” in each case. The Potency result in assay [18], in [19], in assay [13], in [14] and in assay [17] was “inactive” each time.

For the compound `O=CCCCC=O`, the Potency entry in assay [15], in assay [2], in assay [3], in [16], in assay [20] and in assay [6] was “inactive” each time. For the same compound, the Potency entry in assay [10], in assay [11], in assay [18], in assay [19], in [13] and in [17] was “inactive” throughout. In addition, in [9], the Potency is 7.08 µM (active).

With `O=C1CSC2(CCN(CCCN3c4ccccc4Sc4ccc(Cl)cc43)CC2)N1`, the Potency in [3] was 15.1 µM (active); in [4] it was 15.1 µM (active); in [5], 15.1 µM (active); in assay [7], 16.9 µM (active); in assay [9] it was 12.6 µM (active); in assay [12], 8.91 µM (active). Also, the Potency entry in assay [6] and in [10] was “inactive” each time.

For `O=C(O)c1cc(=O)c2c3nc4ccccc4oc-3cc(=O)c2[nH]1`, the Potency result in [15], in assay [2], in [5], in [6], in assay [10] and in [11] was “inactive” in each case. In addition, the Potency result in assay [18] and in assay [17] was “inactive” in each case. Besides, the Potency is 12.6 µM (active) in assay [16], 16.9 µM (active) in [7], 12.6 µM (active) in assay [8] and 0.891 µM (active) in [9].

With `COc1cc(-c2ccc(-[n+]3nc(-c4ccccc4)nn3-c3ccc([N+](=O)[O-])cc3)c(OC)c2)ccc1-[n+]1nc(-c2ccccc2)nn1-c1ccc([N+](=O)[O-])cc1`, the Potency in [15] is 15.1 µM (active); in assay [3], 12 µM (active); in [4] it was 15.1 µM (active); in assay [5], 12 µM (active); in assay [20], 12.6 µM (active); in [7], 12 µM (active). The Potency was 8.91 µM (active) in assay [9], 10 µM (active) in [18] and 15.1 µM (active) in assay [14].

As for `CCCCC(=O)O[C@]1(C(=O)CO)[C@H](C)C[C@H]2[C@@H]3CCC4=CC(=O)C=C[C@]4(C)[C@@]3(F)[C@@H](O)C[C@@]21C`, the Potency entry in [15], in [16], in assay [6], in [8], in [10] and in assay [18] was “inactive” throughout. The Potency entry in assay [17] is “inactive”.

Consider `O=C(Nc1ccc(Br)cc1)c1cc(Br)c(Br)s1`, for which the Potency in [3] was 10.7 µM (active). In addition, the Potency result in assay [6], in assay [13] and in assay [17] was “inactive” throughout.
